Compounds without any hit were thinned out: in the full panel of roughly 83,000, 20% have a hit.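 Results are percent growth after 48 hours of single-concentration exposure. 100 means growth as in untreated cells, lower positive values show inhibition; negative values down to -100 show cell death.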 Activity calls are given as the source filed them. Rule for the calls: active = growth percent below 10; inactive = the rest.
How the values were obtained:
Assay in all cases: NCI-60 one-dose screen, 48 h (100 = growth as untreated, 0 = no growth, -100 = all killed)
Details in all cases: 10 µM unless noted
[1] = system: BT-549 breast
[2] = system: MDA-MB-435 melanoma
[3] = system: SW-620 colon
[4] = system: MCF7 breast
[5] = system: HCT-116 colon
[6] = system: HCC-2998 colon
[7] = system: KM12 colon

Measured: growth

COc1ccc2c(c1)C(=O)c1c-2c(=O)n(CCCCCCC(=O)NO)c2ccccc12
active: [2] -14.1% | [3] -27.4% | [4] 5.92% | [5] -55.8% | [6] -39.6%
inactive: [1] 23.4% | [7] 10.9%

Cc1nnc(Nc2ccc(NC(=O)Nc3ccc(Cl)cc3)cc2)c2ccccc12
active: [2] -40% | [5] 7.67%
inactive: [1] 11.4% | [3] 20.3% | [4] 24.9% | [6] 40.5% | [7] 14.1%

CCOC(=O)c1c2c(c(C)n1Cc1ccccc1)-c1nc(N)ncc1CC2
inactive: [1] 162% | [2] 136% | [3] 104% | [4] 106% | [5] 90.7% | [6] 97.4% | [7] 100%

NC(=Nc1ccccc1)SCCCCSC(N)=Nc1ccccc1
inactive: [1] 86.4% | [2] 89.4% | [3] 92.3% | [4] 87.5% | [5] 88% | [6] 77.6% | [7] 94.2%

OC(c1cc(C(F)(F)F)nc2c(C(F)(F)F)cccc12)C1CCCCN1 (configuration not stated)
inactive: [1] 67.6% | [2] 61.5% | [3] 72.9% | [4] 21.8% | [5] 44.7% | [6] 20.1% | [7] 32.7%

Cc1ccccc1NC(=O)c1cc2ccccc2cc1O
inactive: [2] 28.6% | [3] 47.2% | [4] 80.5% | [5] 30.3% | [6] 81.5% | [7] 23.4%
active: [1] -0.275%

Nc1ccc(C2=NN(c3ccccc3)C(c3ccc(Cl)cc3)C2)cc1 (configuration not stated)
inactive: [1] 70.4% | [2] 49.9% | [3] 41.2% | [4] 14.5% | [6] 76.8% | [7] 18.3%
active: [5] -57.3%

O=c1ccn(C2OC(CO)C(O)C2F)c(=O)[nH]1 (configuration not stated)
inactive: [1] 115% | [2] 107% | [3] 102% | [4] 104% | [5] 108% | [6] 97.8% | [7] 111%

O=C1C(=O)c2ccc(Br)cc2-c2cc(Br)ccc21
inactive: [1] 63% | [2] 20.5% | [6] 87% | [7] 73.1%
active: [3] -1.44% | [4] 0.468% | [5] -71.9%

COc1cc(/C=C2\COc3ccc(O)c(O)c3C2=O)cc(OC)c1
inactive: [4] 16.7% | [6] 25.1%
active: [1] 3.92% | [2] 0.577% | [3] -19.3% | [5] -56% | [7] -11.1%

CC(CCC(=O)O)(NC(=O)c1ccc([N+](=O)[O-])cc1)C(=O)O (configuration not stated)
inactive: [1] 114% | [2] 105% | [3] 103% | [4] 107% | [5] 98.9% | [6] 90.4% | [7] 99.3%

COc1ccc(-c2nc3sccn3c2-c2ccnc(S(C)(=O)=O)n2)cc1
active: [6] -55%
inactive: [1] 122% | [2] 82.7% | [3] 91.1% | [4] 46.2% | [5] 79.6% | [7] 75%

CC(C)C/C(=N\NC(=O)c1ccncc1)c1cc(Cl)ccc1O
inactive: [2] 32.4% | [3] 31.1% | [6] 28.1% | [7] 25.8%
active: [1] -1.24% | [4] 5.38% | [5] 0.442%

O=C(N1CCC(CN=c2cc3n(-c4ccc(Cl)cc4)c4ccccc4nc-3cc2Nc2ccc(Cl)cc2)CC1)N1CC1
active: [1] -82.5% | [2] -29.4% | [3] -83% | [4] -71.6% | [5] -70.9% | [6] -75.9% | [7] -63.7%

CCSc1nnc2n(Cc3ccccc3)c(=O)c3c(C)c(C(N)=O)sc3n12
inactive: [1] 88.9% | [2] 105% | [3] 109% | [4] 96.8% | [5] 100% | [6] 101% | [7] 105%

O=C(Nc1cccc([N+](=O)[O-])c1)c1cccc(C(=O)Nc2cccc([N+](=O)[O-])c2)c1
inactive: [2] 83.1% | [3] 92.8% | [4] 68.3% | [5] 78.4% | [6] 88.2% | [7] 87.6%
active: [1] -4.34%
